The source of these data is PubChem BioAssay (NCATS).

Several values for one entry are separate records, joined by “and”; a condition that tells them apart may be missing. Equal values may be shown once. Inconclusive results are not listed. A call without a number means that no potency is given here. The source holds several records for some structures; these can differ, active in one and inactive in another. Values without a mark were called inactive. Activity calls are given as the source filed them. Calls follow the shape of the dose curve; as a rule, active = well fitted curve in the direction sought with a large enough effect; inconclusive = small, poorly fitted or top-dose-only effect, or another doubt; inactive = no such curve, though single readings can be large; an effect the other way counts as inactive or inconclusive.

The first assay in a line: qHTS Assay for Identifying Gametocytocidal Compounds (AID 743244). Also: potency is read from the fitted curve at half-maximal effect.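 As to max response: actives lower the fluorescent signal which means gametocytes are killed.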 Conditions: P. falciparum 3D7 stage III-V gametocytes, alamarBlue, 72 h; max response: active compounds read low. Summed up: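 A resazurin-based viability read-out was applied to mature P. falciparum gametocytes: 72 h compound treatment, then 24 h dye incubation, with falling fluorescence signalling gametocytocidal effect.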
In general terms: qHTS replaces the single test concentration by a dilution series.
With `c1ccc2c(CC3=NCCN3)cccc2c1`, the max response is 1.75% and 3.04% and -11%.
`CC/C=C(\C(=O)N[C@@H]1C(=O)N2C(C(=O)OCOC(=O)C(C)(C)C)=C(COC(N)=O)CS[C@H]12)c1csc(N)n1`: the max response is 11.6% and -14.5%.
With `COc1ccc2cc1Oc1cc3c(cc1OC)CC[N+](C)(C)[C@H]3Cc1ccc(cc1)Oc1c(OC)c(OC)cc3c1[C@@H](C2)[N+](C)(C)CC3`, the max response was -8.04%.
Take `Nc1ccc(S(=O)(=O)Nc2nccs2)cc1`: the max response is 3.15%.
Still for that read-out and setting: as for `O=C1Nc2ccc(Cl)cc2[C@@](C#CC2CC2)(C(F)(F)F)O1`, the figure is -21.2%; as for `Cc1cc(C(C#N)c2ccc(Cl)cc2)c(Cl)cc1NC(=O)c1cc(I)cc(I)c1O` (configuration not stated), 0.496%.
With `CCN(CC)CCCC(C)Nc1c2ccc(Cl)cc2nc2ccc(OC)cc12` (configuration not stated), the Potency was 3.16 µM (active) and 1 µM (active).
As to `CC(C)(C)c1onc(OCP(=O)(O)O)c1CC(N)C(=O)O` (configuration not stated), the max response is 18.1%.
Turning to `CN(C)CC[C@@H](c1ccc(Cl)cc1)c1ccccn1`, the Potency is 26.4 µM (active) and the max response is 25.3%.
On to `COc1ccc2[nH]c(S(=O)Cc3ncc(C)c(OC)c3C)nc2n1` (configuration not stated), for which the max response is -2.18%.
Take `Cc1cc(N)c2ccccc2[n+]1CCCCCCCCCC[n+]1c(C)cc(N)c2ccccc21`: the Potency is 3.98 µM (active).
On to `C[C@H](NC(CCc1ccccc1)C(=O)O)C(=O)N1CCC[C@H]1C(=O)O` (some centres not stated), for which the max response was 7.34%.
With `OCc1cc(C(O)CNCCCCCCOCCCCc2ccccc2)ccc1O` (configuration not stated), the Potency is 10 µM (active).
Turning to `CC(C)NC[C@H](O)c1ccc(O)c(O)c1`, the max response is -9.19% and 21.1%.
Same read-out and setting: as for `CC1=C(/C=C/C(C)=C/C=C/C(C)=C/C(=O)O)C(C)(C)CCC1`, the figure is 12.7% and 23.7%; as for `Nc1nc2c(ncn2CCC(CO)CO)c(=O)[nH]1`, -1.67%; as for `Cc1cc(O)cc2c1O[C@](C)(CCC[C@H](C)CCC[C@H](C)CCCC(C)C)CC2`, -2.34% and 0.0933%.
Same read-out and setting: as for `O=C1NS(=O)(=O)c2ccccc21`, the figure is 5.05%.
Consider `Nc1ncnc2c1ncn2[C@@H]1O[C@H](CO)[C@@H](O)[C@H]1O`, for which the max response is -0.147% and 30.2%.

The nature of another assay: qHTS assay for cell viability of HEK293 cells (AID 743288). Also: nearly all actives have a fitted effect of over 50% in size. Conditions: ATP luminescence (CellTiter-Glo), 18 h, active compounds read low. Put shortly:
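Viable-cell counts were inferred from luciferase-based ATP content in HEK293 cells seeded at 2,000/well, pre-incubated ≥5 h, then dosed with DMSO-solubilised compounds for 18 h at 37 C.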
Regarding `C[C@]12CC[C@@H]3c4ccc(O)cc4CC[C@H]3[C@@H]1CCC2=O`, the max response is -13%.
As to `O=C1c2c(O)cccc2Cc2cccc(O)c21`, the max response is -1.66%.
On the same count and under the same terms, as for `NC(=O)c1ncn([C@@H]2O[C@H](CO)[C@@H](O)[C@H]2O)n1`, the figure is -7.49%; as for `C[C@]12C[C@H](O)[C@H]3[C@@H](CCC4=CC(=O)CC[C@@]43C)[C@@H]1CC[C@@H]2C(=O)CO`, -14.2% and 1.25%.
Same read-out and setting: next, `CN(C)CCOC(C)(c1ccccc1)c1ccccn1` (configuration not stated): -4.19%; `Nc1ccc(S(=O)(=O)Nc2nccs2)cc1`: -1.59%; `CC(CN1c2ccccc2Sc2ccccc21)N(C)C` (configuration not stated): -10.5%.
With `CN(C)CCCN1c2ccccc2Sc2ccc(Cl)cc21`, the max response was -23.7%.
Same read-out and setting: next, `CC1=C(/C=C/C(C)=C/C=C/C(C)=C/C(=O)O)C(C)(C)CCC1`: -2.27% and -2.67%.
Still for that read-out and setting: next, `O=C1NS(=O)(=O)c2ccccc21`: 0.942%.

The nature of the next assay: qHTS assay for cell viability of the p53RE-bla HCT-116 cell line (AID 743292). Also: nearly all actives have a fitted effect of over 55% in size. Conditions: p53RE-bla HCT-116 viability, ATP luminescence, 16 h; series mostly up to 95 µM. Summed up:
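After plating at 4,000 cells per well and a 5 h rest at 37 C, HCT-116 cells carrying p53RE-bla received test chemicals in DMSO. Sixteen hours later at 37 C, CellTiter-Glo was added and luminescence recorded following 30 min at room temperature.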
With `C[C@]12CC[C@@H]3c4ccc(O)cc4CC[C@H]3[C@@H]1CCC2=O`, the Potency result was “inactive”.
As for `O=C1c2c(O)cccc2Cc2cccc(O)c21`, the Potency entry was “inactive”.
On the same count and under the same terms, next, `NC(=O)c1ncn([C@@H]2O[C@H](CO)[C@@H](O)[C@H]2O)n1`: “inactive”.
In the case of `C[C@]12C[C@H](O)[C@H]3[C@@H](CCC4=CC(=O)CC[C@@]43C)[C@@H]1CC[C@@H]2C(=O)CO`, the Potency result is “inactive”.
In the case of `CN(C)CCOC(C)(c1ccccc1)c1ccccn1` (configuration not stated), the Potency result was “inactive”.
Take `Nc1ccc(S(=O)(=O)Nc2nccs2)cc1`: the Potency result was “inactive”.
The same measure, in the same setting: as for `CN(C)CCCN1c2ccccc2Sc2ccc(Cl)cc21`, the entry is “inactive”; as for `CC1=C(/C=C/C(C)=C/C=C/C(C)=C/C(=O)O)C(C)(C)CCC1`, “inactive”; as for `O=C1NS(=O)(=O)c2ccccc21`, “inactive”.

The nature of another assay: qHTS assay for measurement of the activity of small molecule inhibitors on Zika virus induced Caspase-3 activity in human iPSC derived neural progenitor cells (hNPCs) (AID 1224857). Also: nearly all actives have a fitted effect of over 65% in size. Conditions: hNPCs ZIKV-induced caspase-3/7, Caspase-Glo luminescence, 6 h; series mostly up to 45.7 µM. Put shortly:
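Quantitative HTS format: human iPSC neural progenitors, 1 h compound pretreatment, ZIKV 2 FFU/cell for 6 h at 37 C. Percent inhibition derived from luminescent caspase-3/7 signal between uninfected and infected controls.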
For `CC(C)(C(=O)O)c1ccc(C(O)CCCN2CCC(C(O)(c3ccccc3)c3ccccc3)CC2)cc1` (configuration not stated), the outcome was inactive.
The same measure, in the same setting: next, `O=C(O)Cc1sc(-c2ccccc2)nc1-c1ccc(Cl)cc1`: “inactive”.
With `[O-][n+]1cccc(CO)c1`, the call was inactive.
With `C[C@]12CC[C@@H]3c4ccc(O)cc4CC[C@H]3[C@@H]1CCC2=O`, the call was inactive.
`CN1[C@@H]2CC[C@H]1CC(OC(=O)C(O)c1ccccc1)C2` (some centres not stated): the compound was classed as inactive.
Take `O=C1c2c(O)cccc2Cc2cccc(O)c21`: the compound was classed as inactive.
On to `NC(=O)c1ncn([C@@H]2O[C@H](CO)[C@@H](O)[C@H]2O)n1`, for which the result was inactive.
Consider `C[C@]12C[C@H](O)[C@H]3[C@@H](CCC4=CC(=O)CC[C@@]43C)[C@@H]1CC[C@@H]2C(=O)CO`, for which the compound was called inactive.
Same read-out and setting: next, `CC(C)C(=O)c1c(C(C)C)nn2ccccc12`: “inactive”; `CC(C)c1c(C(=O)Nc2ccccc2)c(-c2ccccc2)c(-c2ccc(F)cc2)n1CC[C@@H](O)C[C@@H](O)CC(=O)O`: “inactive”.
Same read-out and setting: as for `CCN(CC)CCOC(=O)C1(C2CCCCC2)CCCCC1`, the entry is “inactive”.
The same measure, in the same setting: next, `CN(C)CCOC(C)(c1ccccc1)c1ccccn1` (configuration not stated): “inactive”; `c1ccc2c(CC3=NCCN3)cccc2c1`: “inactive”.
With `CC/C=C(\C(=O)N[C@@H]1C(=O)N2C(C(=O)OCOC(=O)C(C)(C)C)=C(COC(N)=O)CS[C@H]12)c1csc(N)n1`, the outcome was inactive.
As for `COc1ccc2cc1Oc1cc3c(cc1OC)CC[N+](C)(C)[C@H]3Cc1ccc(cc1)Oc1c(OC)c(OC)cc3c1[C@@H](C2)[N+](C)(C)CC3`, the result was inactive.
As for `Nc1ccc(S(=O)(=O)Nc2nccs2)cc1`, the compound was called inactive.
Consider `CC(CN1c2ccccc2Sc2ccccc21)N(C)C` (configuration not stated), for which the outcome was inactive.
With `O=C1Nc2ccc(Cl)cc2[C@@](C#CC2CC2)(C(F)(F)F)O1`, the call was inactive.
With `Cc1cc(C(C#N)c2ccc(Cl)cc2)c(Cl)cc1NC(=O)c1cc(I)cc(I)c1O` (configuration not stated), the compound was called inactive.
For `CCN(CC)CCCC(C)Nc1c2ccc(Cl)cc2nc2ccc(OC)cc12` (configuration not stated), the call was inactive.
Turning to `CC(C)(C)c1onc(OCP(=O)(O)O)c1CC(N)C(=O)O` (configuration not stated), the compound was called inactive.
On the same count and under the same terms, next, `CN(C)CC[C@@H](c1ccc(Cl)cc1)c1ccccn1`: “inactive”; `COc1ccc2[nH]c(S(=O)Cc3ncc(C)c(OC)c3C)nc2n1` (configuration not stated): “inactive”.
Same read-out and setting: as for `Cc1cc(N)c2ccccc2[n+]1CCCCCCCCCC[n+]1c(C)cc(N)c2ccccc21`, the entry is “inactive”; as for `CN(C)CCCN1c2ccccc2Sc2ccc(Cl)cc21`, “inactive”.
Take `C[C@H](NC(CCc1ccccc1)C(=O)O)C(=O)N1CCC[C@H]1C(=O)O` (some centres not stated): the outcome was inactive.
The same measure, in the same setting: as for `OCc1cc(C(O)CNCCCCCCOCCCCc2ccccc2)ccc1O` (configuration not stated), the entry is “inactive”; as for `CC(C)NC[C@H](O)c1ccc(O)c(O)c1`, “inactive”.
The same measure, in the same setting: as for `CC1=C(/C=C/C(C)=C/C=C/C(C)=C/C(=O)O)C(C)(C)CCC1`, the entry is “inactive”.
For the compound `Nc1nc2c(ncn2CCC(CO)CO)c(=O)[nH]1`, the outcome was inactive.
Same read-out and setting: next, `Cc1cc(O)cc2c1O[C@](C)(CCC[C@H](C)CCC[C@H](C)CCCC(C)C)CC2`: “inactive”; `O=C1NS(=O)(=O)c2ccccc21`: “inactive”.
Consider `Nc1ncnc2c1ncn2[C@@H]1O[C@H](CO)[C@@H](O)[C@H]1O`, for which the result was inactive.
